Reference: PubChem BioAssay (Tox21)
Inconclusive results are not listed. A number with no mark means an inactive call. Active and inactive are the calls of the source. The call rests on the fitted dose curve.

Assay: qHTS assay to identify small molecule antagonists of the estrogen receptor alpha (ER-alpha) signaling pathway using the BG1 cell line (AID 743080);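 further: BG1 cells stimulated with 17beta-estradiol alongside compound; nearly all actives have a fitted effect of over 25% in size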
Conditions: BG1Luc4E2 ERE-luciferase antagonist mode, luminescence; series mostly up to 70.3 µM; activity change, negative = inhibition: at the top concentration
Text: National Center for Advancing Translational Sciences [NCATS]
NIH Chemical Genomics Center [NCGC]
U.S. Environmental Protection Agency [EPA]
National Institutes of Environmental Health Sciences [NIEHS]
National Toxicology Program [NTP]
U.S. Food and Drug Administration [FDA]
Estrogen receptor (ER), a nuclear hormone receptor, plays an important role in development, metabolic homeostasis and reproduction. Endocrine disrupting chemicals (EDCs) and their interactions with steroid hormone receptors like ER causes disruption of normal endocrine function. Therefore, it is important to understand the effect of environmental chemicals on the ER signaling pathway. To identify ER antagonists, BG1-Luc-4E2 cell line (provided by Dr. Michael Denison from University of California) has been used to screen the Tox21 10K compound library. BG1Luc4E2 cell line endogenously expresses full-length ER-alpha and is stably transfected with a plasmid containing four estrogen responsive elements (ERE) upstream of a luciferase reporter gene.
Tox21 Assay Protocol Summary:
BG1-Luc-4E2 cells were cultured in phenol red free assay medium containing 10% charcoal stripped FBS for 5 days before the assay was performed. The cells were dispensed at 4,000 cells/4 uL of assay medium per well into white wall/solid-bottom 1536-well plates using a Multidrop Combi (ThermoFisher Scientific, Waltham, MA) dispenser. The assay plates were incubated at a 37C and 5% CO2 for 24 h, and then 23 nL of compounds dissolved in DMSO, positive controls or DMSO only was transferred to the assay plate using a Pintool station (Kalypsys, San Diego, CA), followed by addition of 1 uL of 17beta-estradiol in assay medium using a Flying Reagent Dispenser (Aurora Discovery, San Diego, CA). After the plates were incubated at 37 C and 5% CO2 for 21.5 h, 1 uL of CellTiter-Fluor reagent (Promega, Madison, WI) of measuring cytotoxicity was added using Flying Reagent Dispenser (FRD) to each well. The assay plates were incubated at 37 C and 5% CO2 for additional 30 min and the fluorescence intensity was quantified by a ViewLux plate reader (PerkinElmer, Shelton, CT). For measuring luciferase reporter gene activity, 4 uL of ONE-Glo reagent (Promega) was added to each plate using an FRD and luminescence was quantified by a ViewLux plate reader after 30 min incubation at room temperature.
On the % scale 0 is the no-effect control and ±100 the full control effect; potency means the concentration at half of the fitted maximal effect.

| Compound | activity change, negative = inhibition | Potency |
| --- | --- | --- |
| CCc1ccccc1N | 4.52% |  |
| O=C(O)C(F)(F)C(F)(F)C(F)(F)C(F)(F)C(F)(F)C(F)(F)C(F)(F)C(F)(F)F | -13.9% |  |
| NC(=S)c1c(Cl)cccc1Cl | -3.26% |  |
| C=CCc1ccccc1O | -4.48% |  |
| COc1cc(C[C@@H](C)N)c(OC)cc1Br | -16.8% [at 95 µM] |  |
| Clc1ccccc1 | 0.5% |  |
| O=C(Cl)OCCOCCOC(=O)Cl | 13.3% |  |
| CCOC(=O)NC(O)C(Cl)(Cl)Cl (stereo not given) | -10.5% |  |
| C#C[C@]1(O)CC[C@H]2[C@@H]3CCC4=CC(=O)CCC4=C3C=C[C@@]21CC |  | 23.7 µM (active) |
| COCc1cnc(C2=NC(C)(C(C)C)C(=O)N2)c(C(=O)O)c1 (stereo not given) | 1.98% |  |
| N#CC(C#N)=Cc1ccc(O)c(O)c1 | -3.88% |  |
| CCC(C)Cl (stereo not given) | -17.3% |  |
| NNCCO | -1.36% |  |
| CCCN(CCC)c1c([N+](=O)[O-])cc(C(C)C)cc1[N+](=O)[O-] |  | inactive |
| C=C(Cl)Cl | -10.2% [at 95 µM] |  |
| OCCSSCCO | -1.95% |  |
| CCCC[N+](CCCC)(CCCC)CCCC | -4.09% |  |
| CCCSP(=S)(OCC)Oc1ccc(SC)cc1 (stereo not given) | -0.115% |  |
| CCC1(CC)C(=O)NC(=O)NC1=O | 0.229% |  |
| Clc1ccc2ccccc2c1 | 0.409% [at 95 µM] |  |

| Compound | activity change, negative = inhibition | Potency |
| --- | --- | --- |
| CN1CC[C@]23c4c5ccc(O)c4O[C@H]2[C@@H](O)CC[C@H]3[C@H]1C5 | 4.97% |  |
| C[N+]1(CCC(C(N)=O)(c2ccccc2)c2ccccc2)CCCCC1 | 0.208% |  |
| CCCCCCCCCCCCCCCl | -6.01% [at 95 µM] |  |
| N#CC(C#N)=C(C#N)C#N | 18% [at 95 µM] |  |
| C=CCOC(=O)C(C)(C)OC(=O)c1cc(-n2c(=O)cc(C(F)(F)F)n(C)c2=O)ccc1Cl |  | 26.8 µM (active) |
| CN1C[C@H](C(=O)N[C@]2(C)O[C@@]3(O)[C@@H]4CCCN4C(=O)[C@H](Cc4ccccc4)N3C2=O)C=C2c3cccc4[nH]cc(c34)C[C@H]21 |  | inactive |
| CC(Oc1cc(Cl)c(Cl)cc1Cl)C(=O)O (stereo not given) | 1.94% |  |
| Cc1ccc2c(C)cccc2c1 | -4.37% |  |
| CN(C1CCCCC1)C1CCCCC1 | 1.21% |  |
| C=C(C)C(=O)OCCCCOC(=O)C(=C)C | 4.5% |  |
| CC(C)C1(C)N=C(c2ncccc2C(=O)O)NC1=O (stereo not given) | -7.83% |  |
| CC(=O)OC(c1ccccc1)C(Cl)(Cl)Cl (stereo not given) |  | 68.6 µM (active) |
| C[N+](C)(C)CC1CO1 (stereo not given) | 1.25% |  |
| CCCCCCCCCCCCN=C(N)N | -30.4% [at 3.79 µM] |  |
| C[N+]1(CCF)[C@@H]2CC[C@H]1CC(OC(=O)C(O)(c1ccccc1)c1ccccc1)C2 (stereo not given in full) | 6.9% |  |
| CC(C)OC(=O)Cc1ccccc1 | 10.5% [at 95 µM] |  |
| OCC1CO1 (stereo not given) |  | inactive |
| CCCCC#N | -4.89% |  |
| C1CS1 | 0.311% [at 95 µM] |  |
| CC[N+]1(CCOC(=O)C(O)(c2ccccc2)c2ccccc2)CCCCC1 | 0.0132% |  |
